# Screening results deposited in PubChem by National Center for Advancing Translational Sciences (NCATS).
# Rab9 prom act: activators of Rab9 promoter; Huh7 Rab9 promoter-luciferase reporter, luminescence, 24 h; Potency, µM (titrated, usually from 9.22 µM), without a hit: at the top dose activation, negative = inhibition, hits mostly activators; 320,000 tested, 2.8% active; also: % of control where 0% means no effect; nearly all actives have a fitted effect of over 60% in size
#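 Huh7 cells stably carrying a Rab9 promoter-luciferase reporter, 1500 cells per well in OP-MEM I with 10% FBS, treated with compound 24 hours at 37C. Luciferase activity read by luminescence after 10 minutes with Amplite reagent.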
# SMN2 splice enh: enhancers of SMN2 splice variant expression. HEK293 SMN2-luciferase splicing reporter, luminescence, 30-36 h. Potency, µM (titrated, usually from 46.1 µM), inactives show at the highest dose activity change, positive = activation, usual class: activators. 210,000 tested, 2.8% active. AID 1458; also: % of control where 0% means no effect; nearly all actives have a fitted effect of over 55% in size
#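 qHTS luciferase splicing reporter: luminescence rises when SMN2 exon 7 is included in transfected HEK293 cells. Compound exposure lasted 30-36 h at 37C, with 4.5 mM final sodium butyrate as control, followed by a ONE-Glo read.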
# FLuc modulator: firefly luciferase modulation, counter-screen for miR-21 project; P08659; purified FLuc, Km substrates, luminescence inhibition; Potency, µM (series often up to 57.5 µM), inactives show at the top dose activity change, negative = inhibition, hits mostly inhibitors; 360,000 tested, 6.9% active;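 also: plate controls were vehicle for no effect and reference inhibitor for full effect; nearly all actives have a fitted effect of over 55% in size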
# Target sequence (P08659 whole entry, looked up): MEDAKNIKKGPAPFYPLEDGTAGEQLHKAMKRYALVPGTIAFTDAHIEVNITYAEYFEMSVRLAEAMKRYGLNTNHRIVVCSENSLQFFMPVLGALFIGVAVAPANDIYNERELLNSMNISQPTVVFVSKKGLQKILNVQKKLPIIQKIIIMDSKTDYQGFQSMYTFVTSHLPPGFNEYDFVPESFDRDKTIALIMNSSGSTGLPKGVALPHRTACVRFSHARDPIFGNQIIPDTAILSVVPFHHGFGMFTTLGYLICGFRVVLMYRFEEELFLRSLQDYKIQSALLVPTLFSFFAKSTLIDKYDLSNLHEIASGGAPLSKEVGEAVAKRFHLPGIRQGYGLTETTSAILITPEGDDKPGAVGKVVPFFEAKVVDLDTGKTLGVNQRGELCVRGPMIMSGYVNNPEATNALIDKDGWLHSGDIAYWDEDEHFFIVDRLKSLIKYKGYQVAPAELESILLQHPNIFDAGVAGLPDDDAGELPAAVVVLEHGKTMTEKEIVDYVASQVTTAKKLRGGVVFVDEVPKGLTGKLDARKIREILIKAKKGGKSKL
#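 Purified P. pyralis luciferase (10nM final) with 10uM D-luciferin and 10uM ATP (Km levels) in 50mM Tris acetate pH 7.5, 10mM Mg acetate, 0.01% Tween-20, 0.05% BSA; qHTS 6-point titration, ~60 µM downward; luminescence read.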
# NPC1 prom act: activators of NPC1 promoter | Huh7 NPC1 promoter luciferase reporter, 24 h | AID 485313 | Potency, µM (titrated, usually from 9.22 µM), inactives show at the top dose activation, most hits filed as activators | 320,000 tested, 2.4% active; also: % of control where 0% means no effect; nearly all actives have a fitted effect of over 60% in size
#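 Cells: Huh7 expressing luciferase under the NPC1 promoter, 1500/well. Seeded 2 h, compound added, incubated 24 h at 37 °C. Luciferase reagent, 10 min ambient, then luminescence.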
# ELG1 genotoxic: genotoxicity induction in ELG1-luciferase HEK293T cells; HEK293T ELG1-luciferase reporter, luminescence, 16 h; 330,000 tested, 1.3% active; AID 504466; Potency, µM (highest dose often 46 µM), for the others: at the top dose activity change, positive = activation, most hits filed as activators; also: % of control where 0% means no effect; nearly all actives have a fitted effect of over 60% in size
#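 After overnight (16 hr) compound treatment at 37 °C, ELG1-luciferase HEK293T cells were lysed with ONE-Glo; luminescence quantified 30 min later at room temperature.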
# KinaseGlo FLuc: blocks Kinase-Glo luciferase, a counter-screen artifact; Q27757; Kinase-Glo luciferase, ATP luminescence, 8 min; Potency, µM (top dose mostly 38.3 µM), for the others: top-dose activity change, negative = inhibition, hits mostly inhibitors; 200,000 tested, 0.28% active; also: % is scaled to controls: 0 for no effect and ±100 for the full control effect; nearly all actives have a fitted effect of over 60% in size
#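 Light output from Kinase-Glo luciferase with luciferin and 10 uM ATP in 50 mM imidazole pH 7.2, KCl, MgCl2, Tween 20, BSA; compound pin-delivered, 8-min ambient incubation, then luminescence read.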
# * = called active by the depositor; ? = inconclusive; . = not tested or not shown; [ ] = remark or other dose. In the library only some 7.3% were active in any assay of this set; here they are far more common. Calls follow the shape of the dose curve; as a rule, active = well fitted curve in the direction sought with a large enough effect; inconclusive = small, poorly fitted or top-dose-only effect, or another doubt; inactive = no such curve, though single readings can be large; an effect the other way counts as inactive or inconclusive. Potency is read from the fitted curve at half-maximal effect.
SMILES,Rab9 prom act,SMN2 splice enh,FLuc modulator,NPC1 prom act,ELG1 genotoxic,KinaseGlo FLuc
Cc1cc(OCC(=O)Nc2ccc(C(=O)OC3CCCCC3)cc2)cc(C)c1Cl,.,1%,-5%,.,.,.
CCOC(=O)C1(Cc2cccc(OC)c2)CCN(Cc2cccc3c2OCO3)CC1,1%,.,-1%,-6%,-15%,1%
CC(=O)Nc1ccc(NC(=O)C(=O)c2cn(CC(=O)N3CCCC3)c3ccccc23)cc1,0%,.,-13%,7%,-6%,.
O=c1/c(=C\c2cc([N+](=O)[O-])cc([N+](=O)[O-])c2O)sc2nc3ccccc3n12,11%,-3%,9.5µM*,-3%,6%,-1%
O=C(Cn1ncc2c(=O)oc3ccccc3c21)NCC1CCCO1 (stereo unspecified),-3%,2%,4%,-2%,-1%,-1%
COc1ccc(-c2cn3c(C)c(C(=O)NC(C)C)sc3n2)cc1,?,-4%,?,24%,15%,-5%
NS(=O)(=O)c1ccc(NC(=O)CSc2nnc(NC3CC3)s2)cc1,1%,.,-1%,-3%,-1%,.
COc1cc(C(=O)N2CCN(C(=O)c3cc(-c4ccc(Br)cc4)n[nH]3)CC2)cc(OC)c1OC,2%,.,11µM*,1%,2%,.
O=C(COc1ccc(-n2ccnc2)cc1)Nc1cccc(Cl)c1,-2%,-3%,5%,1%,-7%,0%
COc1ccc2nc(-c3ccccc3)cc(C(=O)OCC(=O)N3CCCCC3)c2c1,-1%,.,21µM*,-3%,-8%,.
COC(=O)C1=CN(c2ccc(OC)cc2)C=C(C(=O)OC)C1c1ccc(C)c([N+](=O)[O-])c1,-9%,-12%,3%,-8%,0%,1%
Cc1nnc(NC(=O)c2cccc(S(=O)(=O)N3CC(c4ccccc4)CC3=O)c2)s1 (stereo unspecified),-5%,-4%,-2%,-2%,0%,2%
C/C(=N\NC(=O)c1ccc(F)cc1)c1ccc(N2CCOCC2)cc1,11%,21%,?,-2%,13%,5%
O=C(CCCc1ccccc1)NC12CC3CC(CC(C3)C1)C2,2.2µM*,.,9.5µM*,3.2µM*,?,.
COc1ccc(CC(=O)Nc2ccc(F)c(Cl)c2)cc1S(=O)(=O)N1CCOCC1,-6%,.,0%,0%,1%,.
Nc1ccc2nc(-c3ccc(N)c(Cl)c3)[nH]c2c1,2.8µM*,?,6µM*,?,?,-22%
COc1ccc2nc(NC(=O)CSc3nc(C)cc(C)n3)sc2c1,-1%,-24%,-20%,-1%,-4%,8%
CC(=O)c1ccc2c(c1)Cc1cc(C(C)=O)ccc1-2,1.8µM*,.,?,2.5µM*,18µM*,.
c1ccc(CSc2ncnc3c2cnn3-c2ccccc2)cc1,?,22µM*,12µM*,?,?,1%
COc1cc(SC)ccc1C(=O)Nc1c(C)cccc1C,-2%,-17%,-8%,-6%,1%,0%
OCc1cn(-c2ccccc2)nc1-c1ccc2c(c1)OCCO2,?,-26%,21µM*,?,5%,-1%
Cn1ccc(C(=O)OCC(=O)c2ccccc2)n1,21%,.,27µM*,11%,?,.
C/C(=N\N1C(=O)c2ccccc2NC1c1ccco1)c1ccccc1O (stereo unspecified),0.35µM*,4µM*,?,?,?,1%
CC(C)(C)c1ccc(OCc2ccc(C(=O)NN)o2)cc1,0.79µM*,.,15µM*,0.4µM*,?,.
FC(F)c1nc2ccccc2[nH]1,-3%,.,-17%,1%,1%,-6%
O=C(C=C1SCCS1)/C=C/c1ccco1,2.5µM*,13µM*,1.3µM*,0.71µM*,?,-20%
CCS(=O)(=O)n1nc(-c2ccccc2)cc1N,1%,-1%,0%,5%,0%,-1%
CSc1nc2ncc(C#N)cn2n1,-1%,8%,-1%,4%,-3%,1%
